Source: PubChem (National Center for Advancing Translational Sciences (NCATS))
Compounds with a hit are over-represented: about 6.6% of the library has one in this group of screens.
KB-3-1 tox: KB-3-1 parental cell cytotoxicity; KB-3-1 viability, CellTiter-Glo ATP luminescence, 72 h; Potency, µM (titrated, usually from 46.1 µM), usual class: cytotoxic; actives 1.4% (n = 400,000); AID 1347075; further: on the % scale 0 is the no-effect control and ±100 the full control effect; nearly all actives have a fitted effect of over 60% in size
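KB-3-1 parental drug-naive adenocarcinoma cells in DMEM/10% FBS, incubated 72 h at 37 C with pin-transferred compounds across a concentration series. Viability by CellTiter-Glo luminescence; concentration-response curves fitted after normalization.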
TGFb inhibitor: TGF-b pathway inhibition. AID 588855. HepG2 CAGA-GFP TGF-b/SMAD3 reporter, GFP fluorescence, 18 h; TGF-beta stimulated, 500 pg/mL final. Potency, µM (titrated, usually from 46.1 µM), for the others: at the highest dose activity, negative = inhibition, usual class: inhibitors. actives 1.2% (n = 410,000); further: on the % scale 0 is the no-effect control and ±100 the full control effect; nearly all actives have a fitted effect of over 65% in size
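Inhibition of TGF-beta-driven CAGA-GFP reporter expression in HEPG2 cells is measured by cellular GFP fluorescence after 18 h stimulation with 500 pg/mL recombinant TGF-beta in 1% FBS medium at 37 degrees C.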
HepG2 tox: kills HepG2 cells in TGF-b inhibitor counter-screen; AID 588856; HepG2 CAGA-GFP viability, ATP luminescence, 18 h; actives 0.76% (n = 410,000); Potency, µM (doses to about 46.1 µM), for inactives: at the highest dose activity change, negative = cytotoxicity, most hits filed as cytotoxic
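HepG2 CAGA-GFP cells (1000/well, DMEM with 1% FBS) received compound, then TGF-beta at 500 pg/mL final, and were incubated 18 hours at 37 degrees C. Viability was read by CellTiter-Glo luminescence. Media-only wells were set as complete cell-killing and DMSO as no toxicity.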
KB-V1 MDR tox: KB-V1 MDR subline cytotoxicity; Potency, µM (series often up to 46.1 µM), hits mostly cytotoxic; AID 1347076; KB-V1 MDR cells viability, CellTiter-Glo, 72 h; actives 3.4% (n = 400,000); further: on the % scale 0 is the no-effect control and ±100 the full control effect; nearly all actives have a fitted effect of over 60% in size
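Following 72 h at 37 degrees C with compound, KB-V1 cell viability was read by CellTiter-Glo luminescence, medium being phenol-red-free DMEM plus 10% FBS; concentration-response parameters came from normalized, curve-fitted qHTS data.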
HT1080 IDH1KD tx: toxicity to HT-1080 IDH1 knockdown cells (counter line); actives 2% (n = 360,000); Potency, µM (highest dose often 46.1 µM), inactives show at the top dose activity, negative = toxicity, usual class: cytotoxic; AID 686971; HT-1080 IDH1 knockdown viability, ATP luminescence, 48 h;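 further: 0% = DMSO wells and -100% = cell-free medium wells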
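IDH1KD HT-1080 cells, 750/well, RPMI + 5% FBS; compound pinned after 2 h settling; 48 h, 37 °C; CellTiter-Glo luminescence; % activity normalised to DMSO and no-cell wells; curves fitted, classed by r2 and efficacy.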
HT1080NT lethal: kills 2HG-producing HT-1080-NT fibrosarcoma cells. HT-1080-NT fibrosarcoma viability, CellTiter-Glo ATP luminescence, 48 h. Potency, µM (series often up to 46.1 µM), for inactives: top-dose activity, negative = less viability, usual class: cytotoxic. actives 1.6% (n = 360,000). AID 686970;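 further: NT is the 2HG producing partner of a matched IDH1 knockdown line; 0% = DMSO-treated cells and -100% = media-only wells without cells; nearly all actives have a fitted effect of over 55% in size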
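Luminescent CellTiter-Glo readout after 48 hours of compound exposure at 37 degrees C defined viability of HT-1080-NT cells. Activity was normalized to DMSO wells and cell-free media wells; concentration-response curves were fitted and assigned curve classes.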
* marks the source's active call; other numbers are inactive results; i = inactive; u = inconclusive; x = no result shown; [ ] = another dose, or the depositor's remark. The call rests on the fitted dose curve; in most records, active means well fitted curve in the direction sought with a large enough effect; inconclusive means small, poorly fitted or top-dose-only effect, or another doubt; inactive means no such curve, though single readings can be large; an effect the other way counts as inactive or inconclusive. Potency means the concentration at half of the fitted maximal effect.

SMILES	KB-3-1 tox	TGFb inhibitor	HepG2 tox	KB-V1 MDR tox	HT1080 IDH1KD tx	HT1080NT lethal
COc1ccc(NCc2cc3cc(OC)ccc3[nH]c2=O)cc1	i	-14%	-53%	18µM*	-8%	-10%
O=C(Nc1ccc(C(=O)N2CCN(c3cccc(Cl)c3)CC2)cc1)c1nsc2ccccc12	i	28%	-37%	i	x	x
COc1cc(C)c(C2NC(=O)c3ccccc3N2)cc1C (configuration not stated)	2.6µM*	u	-31%	u	u	5.8µM*
Cc1ccc(C2=NN(CC(=O)NCCc3ccc(Cl)cc3)C(=O)CC2)cc1	x	11µM*	-31%	x	x	x
Oc1ccccc1/C=N/NC(=S)NC1CC2CCC1C2 (configuration not stated)	u	u	-55%	u	u	21µM*
Cn1nc(C2CC2)cc1NC(=O)C1(C)CCN1C(=O)Cc1ccc(-c2ccccc2)cc1 (configuration not stated)	u	6%	-51%	i	-17%	-15%
C[C@@H]1CN([C@@H](C)CO)C(=O)CCCn2nncc2CO[C@H]1CN(C)C(=O)C1CC1	i	3%	-4%	i	5%	2%
CCCOc1ccc(CNC(=O)Cn2ncn3c(cc4sc(CC)cc43)c2=O)cc1	x	-7%	6%	x	x	x
Cc1ccc2nc(/C=C/c3ccc(N(C)C)cc3)ccc2c1	i	14%	-24%	u	x	x
Cc1ncc(CO)c2c1Oc1nc(-c3ccccc3)nc(SCC(=O)Nc3cccc(C(F)(F)F)c3)c1C2	x	u	-12%	x	x	x
CCOC(=O)c1ccc(OC(=O)c2cn(-c3cccc(OC)c3)c(=O)c3ccccc23)cc1	i	39%	0%	i	x	x
OCCNCc1ccc(-c2ccccc2)cc1	i	-32%	-29%	i	-11%	-7%
Cc1ccc(S(=O)(=O)N2CCC(C(=O)OC(C)C(=O)N3CCOCC3)CC2)cc1 (configuration not stated)	i	2%	2%	i	1%	3%
CCc1cccc(C)c1NC(=O)COC(=O)c1c2c(nc3ccccc13)/C(=C\c1cccs1)CCC2	i	u	-1%	15µM*	-4%	-1%
CCOC1=C2CN(S(=O)(=O)c3ccc(C)cc3)[C@H](c3ccccc3)C[C@@H]2N(S(=O)(=O)c2ccc(C)cc2)[C@H](c2cccs2)C1	i	-11%	-7%	i	21%	15%
CCN(C[C@H]1N[C@@](CC)(C(=O)OC)[C@H]2C(=O)N(Cc3ccccc3)C(=O)[C@@H]12)C(=O)Nc1ccc(C)cc1	i	-21%	-25%	i	-6%	-1%
CCCCN(CC)CCCNC(=O)Cn1nc(CC)n2c(cc3sccc32)c1=O	i	-1%	-12%	u	x	x
CC(C)(C)OC(=O)N1CCC(c2nnc(SCc3cccc(Cl)c3)o2)CC1	i	-8%	-20%	18µM*	x	x
CSc1ccc(Cn2c(C)c(C(=O)NCc3ccc(C(C)C)cc3)sc2=O)cc1	18µM*	u	-4%	16µM*	-5%	-9%
O=C(c1ccc(Cn2cc([N+](=O)[O-])cn2)o1)N1N=C(C(F)F)CC1(O)C(F)F (configuration not stated)	i	0%	0%	u	-1%	-16%
CCOc1ccccc1-n1c(CN2CCN(C(=O)c3ccco3)CC2)nc2ccccc2c1=O	i	18%	8%	u	10µM*	5.6µM*
CN(C)Cc1c(C(C)(C)O)[nH]c2ccc(C(F)(F)F)cc12	i	-6%	-27%	i	-11%	0%
Cc1cc(=O)[nH]c(NN=Cc2cc(Br)ccc2O)n1	u	u	-7%	0.58µM*	u	-22%
Cc1ccc(OCC(=O)Nc2ccc3nc(SCC(=O)Nc4ccc(C)cc4C)sc3c2)cc1	i	6%	0%	i	x	x
CCCCCCN1Cc2ccccc2C1	i	-21%	2%	i	4%	12%
SMILES	KB-3-1 tox	TGFb inhibitor	HepG2 tox	KB-V1 MDR tox	HT1080 IDH1KD tx	HT1080NT lethal
CCOC(=O)N/N=C/c1ccc(N(CC)CC)cc1O	21µM*	-2%	-3%	u	9.2µM*	u
CNC(=O)C1CCC(Cn2c(=O)c3sccc3n(Cc3ccccc3)c2=O)CC1 (configuration not stated)	i	3%	0%	i	x	x
Nc1c(C(O)(C(F)(F)F)C(F)(F)F)cc(C(O)(C(F)(F)F)C(F)(F)F)c2ccccc12	i	11µM*	18µM*	i	23µM*	21µM*
Cc1ccc(S(=O)(=O)c2cnc(SC(C)C(=O)Nc3ccccc3)[nH]c2=O)cc1 (configuration not stated)	i	7%	-1%	i	x	x
COC(=O)c1c(-c2ccc(F)cc2)noc1N	i	-11%	10%	i	11µM*	6%[9.24 µM]
COc1cc(C(C(=O)NC2CCCCC2)N(Cc2cccs2)C(=O)Cc2c[nH]c3ccccc23)cc(OC)c1OC (configuration not stated)	u	u	-5%	16µM*	-14%	-19%
CCOc1ccc(NC(=O)Cn2c(=O)c(CNc3ccc(OC)cc3)cc3ccc(OC)cc32)cc1	i	7%	2%	i	x	x
COc1cc(-c2onc3ccc(Br)cc23)cc(OC)c1OC	5.2µM*	10%	-2%	2.1µM*	1.8µM*	1.8µM*
CCOC(=O)c1cc(-c2ccccc2)n(CCCC(=O)Nc2ccc(C)c(Cl)c2)c1C	i	11µM*	-28%	i	x	x
COc1ccc(CCn2c3c(c(=O)[nH]c2=O)C(NC(=O)c2ccc(C(C)(C)C)cc2)(C(F)(F)F)C(=O)N3)cc1OC (configuration not stated)	i	-1%	16%	i	x	x
Cc1nnc(SCc2cc(=O)oc3ccc4ccccc4c23)n1Cc1ccccc1	i	4%	-27%	16µM*	10%	-3%
Cc1ccc(-c2nc(CCNC(=O)C(=O)Nc3c(C)cccc3C)cs2)cc1	x	u	4%	x	x	x
COc1ccccc1CCn1cnc2c3cc(C)ccc3n(C)c2c1=O	i	-2%	-37%	u	-11%	-29%
CC(C)(C)OC(=O)N1CCC(c2c(C(=O)NC3CCCCC3)cnn2-c2cccc(Cl)c2)CC1	i	18µM*	4%	i	x	x
CCOC(=O)CC(NC(=O)CCc1c(C)nc2c(-c3ccccc3)c(C)nn2c1C)c1ccc(OC(C)C)cc1 (configuration not stated)	i	16µM*	-35%	i	x	x
O=C1CC(c2ccccc2)=C(c2ccccc2)C1c1ccccc1 (configuration not stated)	u	-16%	-9%	10µM*	4%	-4%
